Experimental data taken from ChEMBL document CHEMBL3988442, “University of Dundee, Small-Polar-MMV Screening Library” (2021).
About 13,000 (27%) of roughly 48,000 compounds showed an effect of 50% or more. The list shows a part of the results.

Each compound was assayed on Wolbachia pipientis (assay: Anti-Wolbachia Cell-Based Screen). Conditions: 5 µM.
Format: functional
Design: scale not given: in the data most compounds retested in dose-response had high values

SMILES	Percent Effect
O=C(NCc1ccc(Cl)cc1Cl)NCC1(O)CCSC1 (stereo unspecified)	-14.06%
Cc1nc(CN2CCO[C@H]3CN(C(=O)c4cccn4C)C[C@H]32)cs1	4.285%
CC(C)c1nncn1CCNC(=O)c1ccc(Cl)cc1O	126.8%
CC(=O)N1CCC2(CC1)CN(C(C)=O)CC21CCNC1=O (stereo unspecified)	-37.65%
CC(=O)N1CCC(c2nc3ccc(C)cn3n2)CC1	109.2%
Cc1nc2sccn2c1CNC1(c2ccccc2F)CCCC1.O=C(O)CC(O)(CC(=O)O)C(=O)O	86.58%
Cc1nnc(C(C)N2CCc3[nH]c4ccccc4c3C2)o1 (stereo unspecified)	119.5%
Cc1nc(-c2ccc(Cl)s2)sc1C(=O)NCCS(N)(=O)=O	-0.7868%
CCN1CCNC(=O)C12CCN(S(=O)(=O)c1ccccc1)CC2	-28.29%
CN(C)CCNC(=O)[C@H]1C[C@@H]2CN(C(=O)NC3CCCC3)C[C@H]1O2.O=C(O)C(F)(F)F	6.498%
Cl.c1nc(CCC2CCCN2)cc(N2CCCOCC2)n1 (stereo unspecified)	-10.48%
CC(=O)CSc1nc2c(cnn2CCO)c(=O)[nH]1	136.9%
COc1ccc(NC(=O)N2CCC(c3nnc[nH]3)CC2)cc1C	-18.03%
Cc1nsc(NC(=O)NC2CCN(C)CC2)n1	-30.6%
COCC(=O)N1CC[C@H]2C[C@@H](c3nnc(C4CC4)o3)O[C@@H]2C1	-4.608%
CSCCC(O)C(=O)N1CCCN(Cc2cccnc2)CC1 (stereo unspecified)	-2.174%
CC(=O)N[C@@H]1CN(C(=O)c2cc3sccc3[nH]2)C[C@H]1c1ccc(C)o1	26.08%
CC1(C)CCN(S(=O)(=O)N2CCCC(c3cccc(C(=O)O)c3)C2)CC1 (stereo unspecified)	0.9326%
CC(C)Cn1cc(NC(=O)c2cccc(N(C)C)c2)cn1	-6.196%
C[C@@H]1CN(C(=O)c2nc3ccc(Cl)cn3c2-c2ncc[nH]2)C[C@H](C)O1	103.5%
CCn1ccnc1-c1nccn1-c1ccccc1CN1CCOCC1	-5.226%
Cc1nonc1CC(=O)N1CCC2(CCCN(C3CCOCC3)C2=O)C1 (stereo unspecified)	111.8%
Cn1cc(CN2CC[C@H]3O[C@H](C(=O)NCc4ccco4)CC[C@H]32)cn1.O=C(O)C(F)(F)F	-21.14%
O=C(C1CCOC1)N1CCN(Cc2cccnc2)c2ncccc2C1 (stereo unspecified)	79.91%

SMILES	Percent Effect
O=C(CCS(=O)(=O)c1ccccc1)NCCCn1cccn1	91.43%
CSc1ncc(CNC(C)c2cnn(-c3ccccc3)c2C)cn1 (stereo unspecified)	31.2%
O=C(NCCNc1cc(N2CCCC2)ncn1)c1cnccn1	10.51%
CCOC(=O)CN1CC(c2nc(-c3ccsc3)no2)C1.O=C(O)C(=O)O	-3.591%
Cc1cc(CN2CCN(CC3CC3)[C@@H]3CS(=O)(=O)C[C@@H]32)cc(C)c1O	22.76%
Cc1nc(CN2CCC3(C2)CN(C(=O)c2ccc[nH]2)C3)cs1	122.8%
Cc1nc(CN2CCC23CCN(Cc2ccoc2)CC3)cs1	97.06%
Cn1c(C(F)(F)F)nn(CCNC(=O)Nc2ccccc2Cl)c1=O	-9.892%
COC(=O)[C@H](CSC)Nc1nc(C2CCCC2)nc2c1cnn2C	-6.594%
O=C(CC1CSc2nccc(=O)n21)NCc1cc(-c2ccco2)on1 (stereo unspecified)	-4.448%
CC(CN1CCC2(CC1)c1nc[nH]c1CCN2S(C)(=O)=O)C(F)(F)F (stereo unspecified)	-8.098%
CC(C)NC(=O)NCCCOC1CCOCC1	-1.893%
O=C1[C@H]2CC[C@H](CN(c3ncnc4ccsc34)C2)N1CC1CC1	70.25%
CN1CC(=O)N(c2ccccc2)CC12CCN(Cc1nccn1C)C2.O=C(O)C(F)(F)F.O=C(O)C(F)(F)F (stereo unspecified)	-13.15%
CNC(=O)CC1CCN(C(=O)NCc2coc3ccccc23)CC1	-8.978%
Cc1ccnc(N2CCC(C(N)=O)CC2)n1	120.1%
Cn1c(CCNC(=O)Nc2cn[nH]c2)nc2ccc(F)cc21	-27.77%
Cc1csc(C(C)(C)NCC(=O)N(C)Cc2ccc(C)o2)n1	102.3%
COc1ccc(CN2C[C@@H]3CN(Cc4ccncc4)C[C@@H]3C2=O)cc1.O=C(O)C(F)(F)F.O=C(O)C(F)(F)F	-12.53%
O=C(NC[C@]1(O)CN(Cc2ccccc2F)C[C@H]1O)c1ccccn1	-4.429%
CS(=O)(=O)c1cccc(S(=O)(=O)NC(=O)CCC2CCCCC2)c1	-13.77%
O=c1cc2c(nn1CN1CCOCC1)CCC2	1.556%
CC(C)CN1CCC(C(=O)NCCNC(=O)c2ccoc2)CC1	9.069%
Cc1cn2c(n1)CCC(NC(=O)c1ccc(OCC3CC3)nc1)C2 (stereo unspecified)	-16.45%

SMILES	Percent Effect
O=C(c1ccc(Cl)c(Cl)c1)N1CCCC(n2cncn2)C1 (stereo unspecified)	3.266%
COc1cccc2cc(CNCc3ccnc(N4CCCCC4)c3)oc12	98.43%
CC(C)c1nc2n(n1)CC(Nc1ncnc3c1CCC3)CC2 (stereo unspecified)	-10.8%
Cc1cc(C(=O)NCC2(N(C)C)CCCC2)c(C)n1-c1cccnc1	3.224%
CC(C)(Oc1ccc2c(c1)CCCC2=O)C(=O)NCc1ccco1	-1.632%
Cc1cccc(-c2ccc(C(=O)NCC(C)(C)C(N)=O)c(=O)[nH]2)c1	6.298%
NC(=O)N1CCCC(C(=O)NCCOc2ccc(F)c(F)c2)C1 (stereo unspecified)	-0.02905%
Fc1ccc(OCCCNC2=NCCN2)cc1.I	63.04%
CCN(Cc1cnn(C)c1)S(=O)(=O)c1ccc(NC(=O)C(C)(C)C)cc1	-17.75%
O=C1COc2cc(C(=O)N3CCCC(n4ccnc4)C3)ccc2N1 (stereo unspecified)	-12.82%
Cc1ccc(O)c(CN(Cc2ccccc2)Cc2nccs2)n1	11.33%
CC(C)[C@H]1CN(C2Cc3ccccc3C2)C[C@@H]1NS(=O)(=O)N(C)C	-3.523%
CCN1CCNC(=O)C12CCN(S(=O)(=O)c1ccc(OC)cc1)CC2	15.65%
CCCOCC(=O)N1CCCN(Cc2csc(CC)n2)CC1	2.804%
CN(Cc1n[nH]c(=O)n1CCc1ccccc1F)S(C)(=O)=O	-6.047%
O=C(O)c1ccccc1-c1ccc(CN2CCOCC2)cn1	106.2%
Cc1ccccc1CN(C)C(=O)CN1CCCCC1Cn1cncn1 (stereo unspecified)	13%
COc1cccc([C@H]2CN(C(=O)c3scc4c3CCCC4)C[C@@H]2N)c1	-10.32%
COc1ccc(NC(=O)NCC(O)c2ccccc2F)c(OC)c1 (stereo unspecified)	84.27%
CC(C)[C@H](C)NC1CCN(c2ccc(-c3cscn3)cc2)CC1	-7.145%
CN1CCN(C(C)(C)CNC(=O)C2CCCN2S(C)(=O)=O)CC1 (stereo unspecified)	10.51%
Cc1noc(C)c1CN1CCN(C(C)c2nc(C3CC3)no2)CC1 (stereo unspecified)	133.7%
N#Cc1ccc(CN2C[C@@H](F)[C@@H](OCc3nc4cnccc4[nH]3)C2)cc1	-2.578%
